# Experimental data published in PubChem BioAssay (NCATS).
# Values without a mark were called inactive. No rule for the calls is given here.
# Test system: HIV-1 nucleocapsid protein NCp7 (binding to TG oligonucleotide)
# Experiment: HIV Nucleocapsid (AID 346);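 also: potency is for inhibitors that block NC binding and lower polarization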
# Details: HIV-1 NC / fluorescein-TGTGTGTG probe, fluorescence polarization
# In short: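 Reagents dispensed (10 nM TG4xF, 100 nM HIV-1 NC), plates spun, compounds pin-transferred, then incubated 1 hr at room temperature before FP imaging. Buffer: Hepes pH 7.5, 250mM NaCl, 1uM ZnCl2, 100 uM TCEP, 5 mM 2-mercaptoethanol.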
# Potency is read from the fitted curve at half-maximal effect.
row,Structure (SMILES),Potency [µM]
1,CC(C)CN1CCC2(CC1)CCN(C(=O)c1csnn1)CC2,> 20
2,COc1ccccc1-c1nccc(N2CCN(C)CC2)n1,> 20
3,COC(=O)N1CCC2(CCCN(c3ccccn3)C2)CC1,> 20
4,O=C(c1cc(C(F)(F)F)cc(C(F)(F)F)c1)N1CCC2(CC1)CN(Cc1ccccc1)C2,> 20
5,O=C(c1ccco1)N1CCC2(CCCN(c3ccncc3)C2)CC1,> 20
6,Cn1cc(-c2nc3cnc(Oc4cccc(Cl)c4)nc3n(CCC#N)c2=O)c2ccccc21,> 20
7,COc1cccc(-c2nc(Nc3ccncc3)c3ccccc3n2)c1,> 20
8,COCC(=O)N1CCC2(CC1)CN(C(=O)Nc1cccc(F)c1)C2,> 20
9,CN(C)c1ncc2nc(-c3ccc(Cl)cc3)c(=O)n(Cc3ccc(F)cc3)c2n1,> 4
10,CN1CCN(c2ncc3nc(-c4cn(C)c5ccccc45)c(=O)n(C[C@H]4CCCO4)c3n2)CC1,> 20
11,COc1ccc(-c2nc3cnc(N4CCNCC4)nc3n(Cc3cccc(OC)c3)c2=O)cc1,> 20
12,O=c1c(-c2ccc(Cl)cc2)nc2cnc(N3CCOCC3)nc2n1CCc1ccccc1,> 4
13,COc1ccc(NC(=O)N2CC[C@@]3(CCCN(C(C)=O)C3)C2)cc1,> 20
14,CS(=O)(=O)Nc1cccc(-c2cncnc2-n2ccnc2)c1,> 20
15,Cc1noc(C)c1C(=O)N1CCC2(CCCN(c3ccccn3)C2)CC1,> 20
